# Bioassay records deposited in PubChem by Buhrlage Lab, Dana-Farber Cancer Institute and Novartis Institutes for BioMedical Research (Cambridge, Mass).
# USP30 block – human USP30 deubiquitinase inhibition; inhibition, % at 25 µM; Q70CQ3; purified USP30, Ub-rhodamine cleavage fluorescence; actives 5.3% (n = 47,000)
# Target sequence (Q70CQ3 whole entry, looked up): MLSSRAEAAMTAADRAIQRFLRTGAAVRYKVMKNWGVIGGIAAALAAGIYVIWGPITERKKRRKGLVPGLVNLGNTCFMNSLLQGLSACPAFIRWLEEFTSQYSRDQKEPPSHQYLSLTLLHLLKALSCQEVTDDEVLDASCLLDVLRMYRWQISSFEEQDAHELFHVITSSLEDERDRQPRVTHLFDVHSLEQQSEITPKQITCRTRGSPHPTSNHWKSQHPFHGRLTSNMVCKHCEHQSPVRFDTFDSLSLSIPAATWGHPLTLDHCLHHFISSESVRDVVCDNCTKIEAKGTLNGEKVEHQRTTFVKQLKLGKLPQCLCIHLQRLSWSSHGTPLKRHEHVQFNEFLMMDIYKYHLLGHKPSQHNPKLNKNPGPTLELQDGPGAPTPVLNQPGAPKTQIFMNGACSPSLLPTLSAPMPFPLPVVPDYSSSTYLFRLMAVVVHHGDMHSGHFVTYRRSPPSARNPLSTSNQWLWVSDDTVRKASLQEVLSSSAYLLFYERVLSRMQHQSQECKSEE
# USP28 inh – human USP28 deubiquitinase inhibition. AID 1645857. inhibition, % at 25 µM. actives 3% (n = 47,000). Q96RU2. purified USP28, Ub-rhodamine cleavage fluorescence, 30 min
# USP17 block – inhibitors of human USP17 deubiquitinase; purified USP17, Ub-rhodamine cleavage fluorescence, 3 h; inhibition, % at 50 µM; actives 6.5% (n = 47,000); AID 1645855
# USP8 block – human USP8 deubiquitinase inhibition; purified USP8, Ub-rhodamine cleavage fluorescence, 30 min; P40818; inhibition, % at 20 µM; AID 1645853; actives 4.2% (n = 47,000)
# Active calls of the source: *; i = inactive; nt = no result shown. This is a sample that favours compounds with a hit; in the whole collection about 13% have one here. Cut-off read from the data, not from the text of the source: active = inhibition above about 30%; inactive = the rest.
SMILES,USP30 block,USP28 inh,USP17 block,USP8 block
COc1ccc(OC)c(C2CC(=O)Nc3n[nH]c(-c4ccccc4)c32)c1 (configuration not stated),36*,10,72*,0
O=C(Nc1cc(S(=O)(=O)N2CCOCC2)ccc1N1CCOCC1)c1cc2c(s1)CCCC2,30*,8,16,14
COc1ccc(CCC(=O)Nc2ccc3c(c2)Sc2ccccc2C(=O)N3C)cc1,39*,32*,nt,25
Cc1nc2ccc(NC(=O)c3ccccc3OCC(=O)Nc3ccccc3F)cc2s1,i,-208,-171,-223
COc1cccc(-c2cn3ccn(-c4ccccc4)c(=O)c3n2)c1,-24,-23,28,-3
COc1ccc(Cl)cc1-n1nnc(C(=O)N2CCc3ccccc3C2)c1C,83*,33*,nt,12
COCCCNC(=O)c1ccc(Cn2c(=O)c3ccccc3n(CC(=O)c3ccccc3)c2=O)cc1,9,2,2,5
COc1ccc2c(c1)C/C(=C/c1ccc(OC)cc1OC)CC2=O,14,4,12,19
O=C(Nc1ccccc1)c1ccnc(Nc2ccc(F)cc2)c1,7,9,30*,40*
Cc1ccccc1-c1cc(C(=O)Nc2ccc(Br)c(Br)c2)c2ccccc2n1,-25,-2,-9,-19
Cc1ccccc1Cc1nc(-c2ccc(=O)[nH]c2)no1,-1,84*,3,-64
Cc1ccc(CNC(=O)C2(C)Oc3cccnc3N(C)C2=O)cc1 (configuration not stated),17,16,24,21
CCC(C(=O)C(C)C(O)C(C)CCc1ccc(C)c(O)c1C(=O)O)C1OC(CC)(C2CCC(O)(CC)C(C)O2)CC1C (configuration not stated),55*,41*,63*,20
Cc1cc(C)cc(NC(=O)NCC(O)COc2ccc([N+](=O)[O-])cc2)c1 (configuration not stated),17,27,32*,-104
COc1cccc(CNC(=O)c2nc3c(s2)CCN(C(=O)c2cnc(C)cn2)CC3)c1,16,9,3,-7
Cc1ccc2c(c1)OCC(=O)N2Cc1nc(-c2ccccc2)no1,26,29,45*,-2
O=C(c1ccc(F)cc1Cl)N1CCN(C(=O)c2cnn3ccccc23)CC1,16,14,2,14
Cc1ccc([C@H]2C[C@@H](O)[C@@H](O)[C@@H]2NC(=O)c2ccccc2)cc1,37*,4,23,2
O=S(=O)(Cc1nnc(-c2ccccc2C(F)(F)F)o1)c1ccc(Cl)cc1,-2,-11,68*,-12
CCn1cc(S(=O)(=O)N2CCc3nc(-c4ccc(F)cc4)ncc3C2)cn1,-75,-23,-11,-7
COc1ccccc1-c1cc(NC(C)=O)c2ncc(-c3ccc(S(C)(=O)=O)cc3)n2c1,-42,-7,39*,69*
OCc1ccc(Oc2nc(-c3cccnc3)nc3ccccc23)cc1,-162,-11,-45,-10
COc1ccc(NC(=O)Cn2c(=O)n(CCCC(=O)NC3CCN(Cc4ccccc4)CC3)c(=O)c3ccccc32)cc1Cl,-29,-23,0,3
COc1cccc(C(=O)[C@H]2[C@]3(C(=O)Nc4ccccc43)[C@@H]3CCCN3[C@@]23C(=O)Nc2ccccc23)c1,13,11,4,18
CCC(Sc1nc2cc(OC)c(OC)cc2c2nc(C)nn12)C(=O)Nc1cccc(C)c1 (configuration not stated),0,-2,-1,-1
SMILES,USP30 block,USP28 inh,USP17 block,USP8 block
O=C(Nc1ccccc1)C1CCN(C(=O)c2cc(-c3ccncc3)n[nH]2)CC1,-59,-1,-2,3
O=C(Nc1ccc2c(c1)OCCO2)c1ccc(N2CCCC2=O)cc1,67*,45*,35*,-1
Cc1ccc(N(Cc2nnc(-c3ccc(Cl)cc3)o2)S(=O)(=O)c2ccc3c(c2)OCCO3)cc1,-117,-27,-30,-9
Cc1nn(-c2ccc(Cl)cc2)c2[nH]c(=O)c(CNc3ccccc3)cc12,-14,5,40*,80*
CC(C)(C)c1ccc(CN2CCN(c3ccc4c(c3)CCC4)C2=O)cc1,27,13,16,28
O=S(=O)(c1cc(F)cc(F)c1)N1CCCn2c(nc3ccccc32)C1,38*,0,32*,-2
O=C(COc1ccc(F)cc1)Nc1ccc2c(c1)CCC(=O)N2Cc1ccccc1,12,10,nt,1
CC(=O)c1ccccc1NC(=O)COc1ccc(-c2ccc(C#N)cc2)cc1,5,9,78*,16
COc1ccc(CCNC(=O)CCCn2c(=O)c3ccccc3n(Cc3ccccc3F)c2=O)cc1OC,-2,-3,6,-3
NC(=O)C1CN(C(=O)C2(Cc3ccccc3F)CCOCC2)C1,8,6,6,5
O=C(/C=C/c1ccc2c(c1)OCO2)N1CCCc2ccccc21,46*,25,18,-5
COc1ccc(OCC(=O)Nc2ccc3c(c2)NC(=O)C(C)O3)cc1 (configuration not stated),-12,5,nt,-12
O=C(NCc1ccc(Cl)cc1)c1cccc(N2C(=O)CCS2(=O)=O)c1,14,21,9,10
